Test results published in PubChem BioAssay AID1460 (National Center for Advancing Translational Sciences (NCATS), 2008).
Out of some 270,000 compounds screened, about 5,800 (2.1%) were called active. Roughly 16% stayed inconclusive and do not appear here. This is one part of a sample in which actives are shown more often than they occur. Unmarked numbers belong to inactive results. Calls follow the shape of the dose curve; as a rule, active = well fitted inhibition curve with a large enough effect; inconclusive = small, poorly fitted or top-dose-only effect; inactive = flat fitted curve, though single readings scatter.

biological target: Microtubule-associated protein tau (Homo sapiens) (UniProt P10636); experiment: qHTS for Inhibitors of Tau Fibril Formation, Thioflavin T Binding; conditions: recombinant tau K18 P301L (four-repeat tau fragment), heparin-induced fibrillization, ThT fluorescence; series mostly up to 57.4 µM; activity, negative = inhibition: at the top concentration; also: nearly all actives have a fitted effect of over 55% in size
Outline: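 K18 P301L tau (15 uM + 0.24 uM Alexa 594-tagged), heparin 20 uM, NaOAc pH 7, 6 h 37 C; ThT 30 uM, 1 h RT, ex 450/em 510 nm.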
% is scaled to controls: 0 for no effect and ±100 for the full control effect; potency is read from the fitted curve at half-maximal effect.

Microtubule-associated protein tau (Homo sapiens), sequence (P10636 561-689 P618L limits assumed): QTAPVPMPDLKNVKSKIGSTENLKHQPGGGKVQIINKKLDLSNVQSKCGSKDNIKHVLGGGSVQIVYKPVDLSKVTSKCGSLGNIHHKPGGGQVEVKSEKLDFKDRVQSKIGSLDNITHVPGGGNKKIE

Compound | activity, negative = inhibition [%] | Potency
CCOC(=O)c1c(NC(=O)/C(C#N)=C/c2ccccc2)sc2c1CCC2 | -11.2 | 
Cc1nn(-c2ccc(N3CCCCC3)nn2)c(C)c1CCC(=O)NCc1ccccc1F | -4.06 | 
CN1/C(=C\C=C2\N=C(c3ccc(F)cc3)OC2=O)C(C)(C)c2ccccc21 |  | 28.2 µM (active)
O=C(Nc1nc(-c2ccc(-c3ccccc3)cc2)cs1)c1cnccn1 | -14.1 | 
Cc1c(N=Nc2ccc(N(C)C)cc2)c(=O)n(-c2ccccc2)n1C |  | 15.8 µM (active)
Cc1cccc(N2CCN(S(=O)(=O)c3ccc4[nH]c5c(c4c3)CCCCC5)CC2)c1C | 9.87 | 
O=C(NC1(C(F)(F)F)N=C(c2ccccc2)N(C2CCCCC2)C1=O)c1ccccc1F (stereo unspecified) | -3.93 | 
Cc1ccc(-n2ncc3c(N4CCC(C(N)=O)CC4)ncnc32)cc1 | -3.43 | 
COCCNC(=O)CCCN1C(=O)c2ccccc2Sc2ncccc21 | -0.918 | 
Clc1ccc(CN2CCN(/N=C/c3cccnc3)CC2)cc1 | -5.56 | 
CN(C(=O)CSc1nnc(NC(=O)Nc2ccccc2)s1)c1ccccc1 | 2.89 | 
COc1cc(OC)c(NC(=O)c2nc(-c3ccncc3)no2)cc1Cl | 15.5 | 
O=[N+]([O-])c1ccccc1Nc1ccc(O)cc1 |  | 22.4 µM (active)
O=C(NC1CCCCC1)c1cc([N+](=O)[O-])ccc1N1CCOCC1 | -5.97 | 
CCOc1cccc(/C=N/NC(=S)NCCN2CCOCC2)c1O | -6.58 | 
COc1cccc(-n2cc(C(=O)NCc3cccc(Cl)c3)c3ccccc3c2=O)c1 | -10.9 | 
CCc1ccc(S(=O)(=O)c2nnn3c2nc(N2CCN(CC)CC2)c2sccc23)cc1 | -2.76 | 
CCCc1nn2c(=O)cc(COC(=O)c3ccc(NC(=O)COc4ccc(F)cc4)cc3)nc2s1 | 3.87 | 
Cc1ccc(-c2csc(SCC(=O)Nc3cc(C)on3)n2)cc1 | -1.99 | 
Fc1cc(F)c2nc(Nc3nc4c(F)cccc4s3)sc2c1 | 4.52 | 
CC(C)c1ccc(C2CC(=O)N3CN(C4CCCCC4)CSC3=C2C#N)cc1 (stereo unspecified) |  | 22.4 µM (active)
COCCCNC(=O)c1ccc(NC(=O)c2nsc3ccccc23)cc1 | -4.75 | 
Cn1c(=O)sc2cc(NS(=O)(=O)c3ccc(C(C)(C)C)cc3)ccc21 | -1.27 | 
COc1cccc(N2CCN(S(=O)(=O)c3ccc4c(c3)CCCN4C(C)=O)CC2)c1 | -2.31 | 
Cc1c(NC(=O)CCC2CCCCC2)cc(C(=O)N2CCOCC2)cc1[N+](=O)[O-] | -8.07 | 
CCc1nc2cccnc2n1-c1ccc(CC(=O)Nc2c(C)cccc2C)cc1 | -7.47 | 

Compound | activity, negative = inhibition [%] | Potency
O=C1/C(=C/c2ccc3c(c2)OCO3)CCC/C1=C\c1ccc2c(c1)OCO2 |  | 3.98 µM (active)
CC(C)OC(=O)CN1C(=O)C(=O)c2ccccc21 | -13.1 | 
COc1cccc(C(=O)NC(=O)Nc2ccc(-c3cc(C(F)(F)F)nn3-c3ccccc3)cc2)c1 | 6.06 | 
Cc1cn(C)c(CC(=O)NCc2ccc(Cl)cc2)c1C(=O)O | -5.43 | 
COc1ccc(C=Nc2cccc3ncccc23)cc1 | -11.3 | 
CNc1ccc(-c2nc(-c3ccco3)no2)cc1[N+](=O)[O-] | 3.41 | 
O=C(CN1CCN(Cc2ccccc2)CC1)NC(c1ccccc1)c1ccccc1 | -6.32 | 
O=C(c1ccc(Br)cc1)N(Cc1cccs1)c1ccc(F)cc1 | -14 | 
Cc1ccc(NC(=O)C(=O)NCC(c2cccnc2)N2CCOCC2)cc1 (stereo unspecified) | -11.6 | 
COc1ccc(/C=C2/SC(=O)N(CCCCCC(=O)Nc3ccccc3C(=O)O)C2=S)cc1 |  | 11.2 µM (active)
Cc1ccccc1C(=O)Nc1cc(C)c(O)c(-c2nc3ccccc3o2)c1 | -2.98 | 
CCOC(=O)c1sc(=S)n2c1[nH]c(=O)c1ccc(C(=O)OC)cc12 |  | 7.08 µM (active)
COc1ccc(NC(=O)CSc2nc3ccccc3n2CC(=O)N2CCCCC2C)cc1 (stereo unspecified) | 1.12 | 
Cc1ccc(Nc2nnc(SCc3ccccc3)s2)cc1 | -9.63 | 
O=C(Nc1nc2ccccc2s1)c1ccc2c(c1)OCO2 | -0.597 | 
Cc1ccccc1CNC(=O)CCCn1nc(C)c2sc3ccccc3c2c1=O | 11.6 | 
O=C(/C=C/Nc1ccccc1OC(F)(F)F)C(F)(F)F | 12.2 | 
Cc1cc(F)ccc1NS(=O)(=O)c1ccc(-n2cccn2)cc1 | 0.124 | 
O=C(Nc1nc2cc3c(cc2s1)OCCO3)c1cccc(S(=O)(=O)N2CCOCC2)c1 | -8.31 | 
CCCCc1nn2c(=O)cc(COC(=O)c3ccc(NC(=O)c4ccccc4C)cc3)nc2s1 | -1.76 | 
CCCCc1nc(NCc2ccccc2)c(C#N)c2c1CCCC2 | -11.9 | 
CCOC(=O)N1CCc2c(sc3c2C(=O)NC(c2ccccc2F)N3)C1 (stereo unspecified) | -16.9 | 
Cc1ccc(NC(=O)c2ccc(CN3CC(=O)N4CCCCC4C3=O)cc2)c(Cl)c1 (stereo unspecified) | -11.5 | 
CCOC(=O)CNC(=O)c1cc2c(=O)n3cccc(C)c3nc2s1 | -2.97 | 
CNc1nc(-c2ccccc2OC)nc2ccccc12 | -7.91 | 
O=c1c(NCc2cccs2)nccn1-c1ccccc1 | -0.0042 | 

Compound | activity, negative = inhibition [%] | Potency
COc1ccc(Cn2ccn(CC(=O)Nc3cc(C)ccc3C)c(=O)c2=O)cc1 | -16.1 | 
COc1cc(C(CC(=O)NCCC(C)C)N2Cc3ccccc3C2=O)cc(OC)c1OC (stereo unspecified) | 5.25 | 
COc1ccc(C2=NN(c3ccccc3)C(c3cccs3)C2)cc1 (stereo unspecified) | -9.36 | 
CC(C)c1ccc(NS(=O)(=O)c2ccc3[nH]cc(C(=O)NC4CCCC4)c(=O)c3c2)cc1 | 9.63 | 
CCOC(=O)CSC1=Nc2ccccc2C2=NC(CCC(=O)NCc3ccc(F)cc3)C(=O)N12 (stereo unspecified) | 3.95 | 
CCc1ccc(S(=O)(=O)n2ccnc2)cc1 | 13 | 
COCCn1c(C)cc(C2=NNC(=Nc3ccc(F)cc3)SC2)c1C | -6.48 | 
COc1cc(NC(=O)C2CCN(c3cnccn3)CC2)cc(OC)c1 | 0.931 | 
O=c1cc(N2CCN(Cc3ccccc3)CC2)c(-c2ccccc2)n[nH]1 | -8.74 | 
O=C(Nc1ccccc1F)C(c1ccccc1)N1Cc2ccccc2C1=O (stereo unspecified) | -3.81 | 
COc1ccc(-c2noc(-c3ccc(N4CCN(c5ccccc5)CC4)c([N+](=O)[O-])c3)n2)cc1OC | -14.1 | 
CCOc1ccc(NC(=O)CCC(=O)N2CC(C)Oc3ccc(C)cc32)cc1 (stereo unspecified) | -0.975 | 
Cc1ccc(-n2ncc(C(=O)N(C)Cc3ccccc3)c2-n2cccc2)cc1 | -13.8 | 
COc1cccc(NC(=O)CSC2=Nc3ccccc3C3=NC(CC(=O)NC4CCCCC4)C(=O)N23)c1 (stereo unspecified) | -7.37 | 
COc1cccc2sc(NNC(=O)c3nc4ccccc4s3)nc12 |  | 7.94 µM (active)
Cn1sc(=O)c2cc(S(=O)(=O)NC3CC3)ccc21 |  | 12.6 µM (active)
Cc1cc(C)c2sc(NC(=O)c3ccc(S(=O)(=O)N4CCCC4)cc3)nc2c1 | 5.67 | 
CCN(CC)c1cc(NC2CCCCC2)c2c3c(onc13)-c1ccccc1C2=O |  | 11.2 µM (active)
COc1cccc(-c2cc(C(=O)Nc3ccc(C)cc3)[nH]n2)c1 | 16.5 | 
O=C(NCc1ccccn1)c1ccc2nc(-c3ccco3)c(-c3ccco3)nc2c1 |  | 12.6 µM (active)
COc1ccc(S(=O)(=O)N2CCOCC2)cc1C(=O)Nc1nc2ccccc2s1 | -1.15 | 
O=C(CSc1nc2ccccc2s1)Nc1ccc(C(=O)O)cc1 | -2.11 | 
Oc1ccc(N=Nc2nccs2)c(O)c1 |  | 3.55 µM (active)
Cc1ccc(-c2csc(NC(=O)c3cnccn3)n2)cc1C | -7.61 | 
CCOc1ccc(C2C(=O)N(C3CCCCC3)CC(=O)N2CCC2=CCCCC2)cc1OC (stereo unspecified) | 0.595 | 
COc1ccccc1-c1nc(SC)n[nH]1 | 3.07 | 

Compound | activity, negative = inhibition [%] | Potency
Cc1nc2c(-c3ccccc3)c(C)nn2c(C)c1CCC(=O)NCCc1ccccc1 | -8.23 | 
COc1ccc(S(=O)(=O)c2c(Nc3ccc(C)cc3)sc(C(=O)c3ccc(C)cc3)c2N)cc1 | -1.21 | 
CCCN1C(=O)C(O)(CC(=O)c2ccc(CC)cc2)c2cc(Br)ccc21 (stereo unspecified) | -7.54 | 
CCCCOc1ccc(CN2C(=O)C(=O)c3cc(Br)cc(C)c32)cc1OC |  | 28.2 µM (active)
COCCNc1ncnc2c1c(-c1ccccc1)cn2-c1ccc(C)c(Cl)c1 | -15.6 | 
CCOC(=O)c1cc(-c2ccccc2)n(-c2cccc(C(=O)Nc3cc(OC)cc(OC)c3)c2)c1C | 2.87 | 
CN(C)c1ccc(/C=N/NC(=O)c2ccc(Cn3cc(Br)cn3)o2)cc1 |  | 12.6 µM (active)
Cc1ccc(Cn2c(=O)n(-c3ccc(C)cc3)c(=O)c3c2c2cc(C)ccc2n3C)cc1 | 5.05 | 
CCCS(=O)(=O)c1ncc(Cl)c(C(=O)Nc2scc(-c3ccccc3)c2C(=O)OCC)n1 |  | 7.94 µM (active)
CCOc1ccccc1N=C1NC(=O)CS1 | -1.39 | 
CCOC(=O)CCCNC(=O)COC(=O)/C=C/c1ccc2c(c1)OCO2 | 4.19 | 
O=[N+]([O-])c1cccc(C2=NCCS2)c1 | 4.06 | 
Cc1cc(-c2ccc(/C=N/n3cnnc3)o2)c([N+](=O)[O-])cc1C | 5.29 | 
Cc1cc(NC(=O)CN2CCCC(C)C2)n(-c2nc3ccccc3s2)n1 (stereo unspecified) | -4.78 | 
O=C(Oc1ccccc1C(=S)N1CCCCC1)c1cc([N+](=O)[O-])cc([N+](=O)[O-])c1 |  | 25.1 µM (active)
Cc1cccc(N=C2NC(=O)/C(=C/c3cn(C)c4ccccc34)S2)c1 |  | 11.2 µM (active)
COc1ccc(S(=O)(=O)n2nc(C)c(S(=O)(=O)N3CCCCCC3)c2C)cc1 | -5.22 | 
COc1ccc(/C=C/C(=O)c2ccc(OC)cc2O)cc1 |  | 5.01 µM (active)
COC(=O)CSc1nc(C)c2ccc(OC)cc2n1 | -5.41 | 
COc1ccc(C2C(=O)N(C3CCCCCC3)CC(=O)N2CCc2ccc(Cl)cc2)cc1OC (stereo unspecified) | -5.92 | 
CCOc1ccc2nc(NC(=O)c3cc([N+](=O)[O-])ccc3N3CCOCC3)sc2c1 |  | 3.16 µM (active)
CN(CC(=O)Nc1ccc(N2CCOCC2)cc1)CC(=O)Nc1ccccc1[N+](=O)[O-] | -7.06 | 
Cc1cccc(COc2ccccc2/C=N/Nc2ccc([N+](=O)[O-])cc2)c1 |  | 3.16 µM (active)
